Test results published in PubChem BioAssay (EPA / NIEHS).
Inconclusive results are not listed. Activity calls are given as the source filed them. Rule for the calls, unless noted: active = hit-call score of the fitted dose curve at least 0.9, where 1 is the maximum; inconclusive = response in the unintended direction; inactive = score below 0.9.

Experiments:
[1] = biological target: human Peroxisome Proliferator-activated Receptor alpha (PPARa), PPARA (gene 5465) (UniProt Q07869); assay: ATG_PPARa_TRANS: Attagene TRANS-FACTORIAL HepG2 Assay for human Peroxisome Proliferator-activated Receptor alpha (PPARa) (AID 2283001);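 for AC50: potency for gain of reporter signal over DMSO so agonist or activator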
How it was run: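 Reporter transcripts quantified by RT-PCR plus capillary electrophoresis after 24 h treatment, fitted upward relative to DMSO. Cells: human HepG2 transiently carrying multiple GAL4-UAS reporter units driven by NR-Gal4 chimeras.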

[2] = biological target: human Peroxisome Proliferator-activated Receptor delta (PPARd), PPARD (gene 5467) (UniProt Q03181); assay: ATG_PPARd_TRANS: Attagene TRANS-FACTORIAL HepG2 Assay for human Peroxisome Proliferator-activated Receptor delta (PPARd) (AID 2283002)
How it was run: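 Transient HepG2 transfection (multiple GAL4-UAS RTUs, chimeric receptor-Gal4); 24 h dosing; total RNA → oligo(dT) RT → PCR → 6-FAM primer extension → HpaI cut → CE. Positive direction vs DMSO.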

[3] = read-out: Intercellular Adhesion Molecule 1 (ICAM1), ICAM1 (gene 3383); assay: BSK_3C_ICAM1: BioMAP Diversity Plus: 3C Assay for Intercellular Adhesion Molecule 1 (ICAM1) Biomarker Activity (AID 2283003; active = hit-call score of the fitted dose curve at least 0.9, where 1 is the maximum; inactive = score below 0.9); conditions: primary human endothelial cells (HUVEC); actives raise or lower the signal
How it was run: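 Chemicals are dosed onto primary human umbilical vein endothelium (3C system). After 24 h, ICAM-1 is measured by ELISA, and responses are fitted bidirectionally relative to DMSO.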

[4] = BSK_3C_Proliferation: Cell Proliferation Assessment in the BioMAP Diversity Plus: 3C Assay (AID 2283006; active = hit-call score of the fitted dose curve at least 0.9, where 1 is the maximum; inactive = score below 0.9;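 for AC50: potency may reflect either rise or fall in cell number versus DMSO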); conditions: primary human endothelial cells (HUVEC)
How it was run: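 Cells (human umbilical vein endothelial, sub-confluent) receive test chemical; after 48 h they are fixed in 10% trichloroacetic acid, stained with 0.1% SRB and read at 560 nm. Activity is referenced to DMSO, fitting increases and decreases.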

[5] = biological target: Nuclear receptor subfamily 1 group I member 2 (Homo sapiens) (UniProt O75469); assay: ATG_PXR_TRANS: Attagene TRANS-FACTORIAL HepG2 Assay for human Pregnane X Receptor (PXR) (AID 2283008)
How it was run: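 Trans-factorial format: exogenous NR-Gal4 fusion activity, not endogenous factor, in transfected human HepG2 liver cells. After 24 h dosing, RNA isolated, reverse-transcribed, amplified and resolved by capillary electrophoresis; induction scored versus DMSO.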

[6] = biological target: human Retinoic Acid Receptor beta (RARb), RARB (gene 5915) (UniProt P10826); assay: ATG_RARb_TRANS: Attagene TRANS-FACTORIAL HepG2 Assay for human Retinoic Acid Receptor beta (AID 2283004)
How it was run: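 HepG2 cells were transiently transfected with GAL4-UAS reporter units that report activity of exogenous chimeric NR-Gal4 proteins, then exposed to compound for 24 h. Reporter mRNA was quantified by RT-PCR with capillary electrophoresis fluorescence, as gain of signal over DMSO.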

[7] = biological target: human Retinoic Acid Receptor gamma (RARg), RARG (gene 5916) (UniProt P13631); assay: ATG_RARg_TRANS: Attagene TRANS-FACTORIAL HepG2 Assay for human Retinoic Acid Receptor gamma (RARg) (AID 2283009)
How it was run: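 TRANS format measured activity of exogenous NR-GAL4 fusion (RARg) in transfected HepG2 liver cells after 24 h dosing. Induced reporter RNA was detected by RT-PCR/capillary electrophoresis fluorescence, analysed in the positive direction against DMSO.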

[8] = biological target: human RAR-related Orphan Receptor beta (RORb), RORB (gene 6096) (UniProt Q92753); assay: ATG_RORb_TRANS: Attagene TRANS-FACTORIAL HepG2 Assay for human RAR-related Orphan Receptor beta (RORb) (AID 2283010)
How it was run: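 Transfect HepG2 with multiple GAL4-UAS reporter transcription units; dose chemicals for 24 h; isolate RNA, reverse-transcribe and PCR-amplify reporter sequences; label, digest and resolve fragments by capillary electrophoresis; fit increases relative to DMSO.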

[9] = biological target: Retinoic acid receptor alpha (Homo sapiens) (UniProt P10276); assay: ATG_RARa_TRANS: Attagene TRANS-FACTORIAL HepG2 Assay for human Retinoic Acid Receptor alpha (RARa) (AID 2283005);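 for AC50: potency for increased reporter signal meaning RARa activation over DMSO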
How it was run: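 Reporter transcripts, measured by RT-PCR with fluorescent labeling and capillary electrophoresis after 24 h dosing, reflect activity of an exogenous human RARa–GAL4 fusion in transiently transfected HepG2. Fitted for increase relative to DMSO.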

[10] = biological target: Peroxisome proliferator-activated receptor gamma (Homo sapiens) (UniProt P37231); assay: ATG_PPARg_TRANS: Attagene TRANS-FACTORIAL HepG2 Assay for human Peroxisome Proliferator-activated Receptor-gamma (PPARg) (AID 2283007)
How it was run: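 Multiplexed reporter transcription units in HepG2, 24 h dosing, reporter transcripts quantified by fluorescent RT-PCR and capillary electrophoresis. Increase over DMSO scored.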

Measured: AC50

Chain of human RAR-related Orphan Receptor beta (RORb), RORB (gene 6096) (Q92753 whole entry, looked up, the tested form may be a part): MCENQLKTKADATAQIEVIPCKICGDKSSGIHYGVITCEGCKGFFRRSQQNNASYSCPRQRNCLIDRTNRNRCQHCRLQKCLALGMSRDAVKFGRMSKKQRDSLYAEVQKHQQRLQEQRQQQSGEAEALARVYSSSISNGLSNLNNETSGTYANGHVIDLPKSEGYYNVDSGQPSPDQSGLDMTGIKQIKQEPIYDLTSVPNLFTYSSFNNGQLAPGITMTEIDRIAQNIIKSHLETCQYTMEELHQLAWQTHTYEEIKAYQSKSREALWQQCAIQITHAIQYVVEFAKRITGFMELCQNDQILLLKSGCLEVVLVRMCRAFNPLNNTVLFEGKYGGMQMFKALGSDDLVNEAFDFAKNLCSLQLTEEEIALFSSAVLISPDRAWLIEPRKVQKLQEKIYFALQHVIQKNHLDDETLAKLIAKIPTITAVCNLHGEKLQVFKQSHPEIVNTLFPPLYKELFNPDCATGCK
Chain of human Retinoic Acid Receptor beta (RARb), RARB (gene 5915) (P10826 whole entry, looked up, the tested form may be a part): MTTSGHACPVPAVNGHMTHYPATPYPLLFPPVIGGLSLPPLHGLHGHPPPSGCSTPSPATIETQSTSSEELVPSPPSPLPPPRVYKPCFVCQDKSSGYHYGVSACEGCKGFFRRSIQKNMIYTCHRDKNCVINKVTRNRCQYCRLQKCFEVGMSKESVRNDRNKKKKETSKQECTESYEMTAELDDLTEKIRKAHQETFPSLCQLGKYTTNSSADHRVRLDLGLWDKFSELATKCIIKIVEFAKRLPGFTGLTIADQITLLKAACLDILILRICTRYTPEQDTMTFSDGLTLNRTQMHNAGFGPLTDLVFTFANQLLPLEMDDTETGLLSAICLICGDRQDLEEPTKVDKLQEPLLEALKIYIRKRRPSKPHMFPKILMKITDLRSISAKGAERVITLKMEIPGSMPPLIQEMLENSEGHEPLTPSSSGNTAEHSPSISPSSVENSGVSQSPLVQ
Chain of human Peroxisome Proliferator-activated Receptor alpha (PPARa), PPARA (gene 5465) (Q07869 whole entry, looked up, the tested form may be a part): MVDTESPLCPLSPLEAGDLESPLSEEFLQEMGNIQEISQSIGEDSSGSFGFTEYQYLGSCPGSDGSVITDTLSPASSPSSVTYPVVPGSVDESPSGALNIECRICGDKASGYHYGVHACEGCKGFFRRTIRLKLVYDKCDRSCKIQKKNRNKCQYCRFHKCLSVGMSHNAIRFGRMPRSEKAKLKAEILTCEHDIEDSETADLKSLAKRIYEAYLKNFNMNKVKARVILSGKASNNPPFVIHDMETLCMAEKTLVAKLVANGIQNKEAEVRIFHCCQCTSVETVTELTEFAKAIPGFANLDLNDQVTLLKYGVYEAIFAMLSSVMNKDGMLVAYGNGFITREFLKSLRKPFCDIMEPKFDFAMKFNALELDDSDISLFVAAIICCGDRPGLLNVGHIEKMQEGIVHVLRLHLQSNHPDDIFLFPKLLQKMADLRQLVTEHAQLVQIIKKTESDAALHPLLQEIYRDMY
Chain of human Peroxisome Proliferator-activated Receptor delta (PPARd), PPARD (gene 5467) (Q03181 whole entry, looked up, the tested form may be a part): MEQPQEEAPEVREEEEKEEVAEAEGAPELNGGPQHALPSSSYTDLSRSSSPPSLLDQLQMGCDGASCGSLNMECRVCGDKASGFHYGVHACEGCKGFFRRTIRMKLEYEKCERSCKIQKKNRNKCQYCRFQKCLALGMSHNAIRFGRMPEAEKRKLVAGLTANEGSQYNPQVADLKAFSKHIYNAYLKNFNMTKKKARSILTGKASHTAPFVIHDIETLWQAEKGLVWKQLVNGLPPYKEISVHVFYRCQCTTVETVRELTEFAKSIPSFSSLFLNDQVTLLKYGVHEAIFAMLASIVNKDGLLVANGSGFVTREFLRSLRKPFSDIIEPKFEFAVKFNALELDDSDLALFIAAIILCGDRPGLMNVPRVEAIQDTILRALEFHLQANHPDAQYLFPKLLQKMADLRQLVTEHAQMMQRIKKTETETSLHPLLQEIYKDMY
Chain of Nuclear receptor subfamily 1 group I member 2 (Homo sapiens) (O75469 whole entry, looked up, the tested form may be a part): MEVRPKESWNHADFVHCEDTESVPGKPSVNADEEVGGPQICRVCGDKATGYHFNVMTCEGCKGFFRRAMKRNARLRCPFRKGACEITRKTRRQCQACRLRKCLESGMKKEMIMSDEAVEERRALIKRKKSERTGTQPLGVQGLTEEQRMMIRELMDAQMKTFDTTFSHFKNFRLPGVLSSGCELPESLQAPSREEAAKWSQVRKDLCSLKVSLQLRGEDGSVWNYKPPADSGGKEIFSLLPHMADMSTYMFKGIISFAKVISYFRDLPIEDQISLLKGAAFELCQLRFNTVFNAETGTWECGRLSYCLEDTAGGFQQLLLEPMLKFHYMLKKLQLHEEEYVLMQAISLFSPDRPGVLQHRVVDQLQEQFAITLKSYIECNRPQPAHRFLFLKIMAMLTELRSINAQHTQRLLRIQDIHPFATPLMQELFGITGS
Chain of Peroxisome proliferator-activated receptor gamma (Homo sapiens) (P37231 whole entry, looked up): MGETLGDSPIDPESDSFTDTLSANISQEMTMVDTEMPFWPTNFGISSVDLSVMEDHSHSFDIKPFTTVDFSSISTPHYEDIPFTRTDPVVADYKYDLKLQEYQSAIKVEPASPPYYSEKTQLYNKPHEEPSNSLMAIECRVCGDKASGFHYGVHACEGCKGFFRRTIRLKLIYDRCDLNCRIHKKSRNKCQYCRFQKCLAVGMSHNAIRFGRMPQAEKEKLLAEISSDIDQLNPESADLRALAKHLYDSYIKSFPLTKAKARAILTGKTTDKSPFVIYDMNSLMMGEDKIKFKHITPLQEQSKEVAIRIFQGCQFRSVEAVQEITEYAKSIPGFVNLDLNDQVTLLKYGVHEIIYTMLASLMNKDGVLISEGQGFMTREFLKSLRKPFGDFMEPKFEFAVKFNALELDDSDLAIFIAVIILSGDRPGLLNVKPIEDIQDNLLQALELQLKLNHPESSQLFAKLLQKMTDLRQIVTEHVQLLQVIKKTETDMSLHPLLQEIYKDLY
Chain of Retinoic acid receptor alpha (Homo sapiens) (P10276 whole entry, looked up, the tested form may be a part): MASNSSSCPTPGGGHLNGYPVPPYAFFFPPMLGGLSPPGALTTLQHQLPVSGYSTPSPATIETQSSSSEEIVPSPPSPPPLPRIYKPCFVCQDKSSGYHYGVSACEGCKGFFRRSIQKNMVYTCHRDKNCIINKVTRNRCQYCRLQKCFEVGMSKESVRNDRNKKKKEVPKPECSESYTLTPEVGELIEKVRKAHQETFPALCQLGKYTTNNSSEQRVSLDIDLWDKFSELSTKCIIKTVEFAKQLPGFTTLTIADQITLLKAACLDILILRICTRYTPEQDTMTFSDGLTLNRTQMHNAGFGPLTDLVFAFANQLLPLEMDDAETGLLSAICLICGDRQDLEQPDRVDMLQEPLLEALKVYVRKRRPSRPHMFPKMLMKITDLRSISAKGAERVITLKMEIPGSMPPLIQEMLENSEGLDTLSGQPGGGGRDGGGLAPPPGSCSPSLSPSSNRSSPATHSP
Chain of human Retinoic Acid Receptor gamma (RARg), RARG (gene 5916) (P13631 whole entry, looked up, the tested form may be a part): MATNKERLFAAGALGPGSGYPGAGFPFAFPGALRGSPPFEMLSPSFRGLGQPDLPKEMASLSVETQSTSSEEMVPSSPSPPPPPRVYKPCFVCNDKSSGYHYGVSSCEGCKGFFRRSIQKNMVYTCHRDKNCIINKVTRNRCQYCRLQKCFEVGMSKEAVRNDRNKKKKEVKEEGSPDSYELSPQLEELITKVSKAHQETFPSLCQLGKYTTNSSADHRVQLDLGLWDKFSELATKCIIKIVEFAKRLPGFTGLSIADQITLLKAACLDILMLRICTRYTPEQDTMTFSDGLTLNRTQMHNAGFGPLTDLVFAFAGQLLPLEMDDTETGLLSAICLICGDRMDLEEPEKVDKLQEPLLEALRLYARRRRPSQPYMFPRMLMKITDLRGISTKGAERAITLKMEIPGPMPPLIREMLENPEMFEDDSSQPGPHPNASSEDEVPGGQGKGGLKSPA

CN(C)C(=O)C1(N2CCCCC2)CCN(CC[C@@]2(c3ccc(Cl)c(Cl)c3)CN(C(=O)c3ccccc3)CCO2)CC1
inactive: [1] | [2] | [5]
active: [3] 36.8 µM | [4] 6.91 µM

Cc1ncc(CO)c(CO)c1O
inactive: [1] | [2] | [3] | [4] | [5]

CC(C)(O)c1ccc(CNC(=O)c2cccnc2Oc2ccc3nonc3c2)cc1
inactive: [2] | [3] | [6] | [4] | [7]
active: [1] 1.08 µM | [5] 10.5 µM

Clc1cc(Cl)c2c(c1)N=C1CCCCCN1C2
active: [5] 20.2 µM
inactive: [1] | [2] | [3] | [6] | [4] | [7]

CCCCCCCCCC(=O)O
inactive: [3] | [4] | [5] | [7] | [8]
active: [1] 29.1 µM

Cc1occc1C(=O)Nc1ccc(C(=O)N2CCC(F)(F)/C(=C\C(=O)N3CCC(N4CCCCC4)CC3)c3ccccc32)cc1
active: [1] 53 µM | [5] 25.5 µM
inactive: [3] | [4]

Cc1ccc2oc(CN(Cc3ccccc3)C(=O)Nc3c(F)cc(F)cc3F)c(-c3ccc(Cl)cc3)c2c1
inactive: [3] | [9]
active: [4] 7.43 µM | [5] 1.24 µM

CO[C@H]1/C=C/O[C@@]2(C)Oc3c(C)c(O)c4c(O)c(c(/C=N/N5CCN(C)CC5)c(O)c4c3C2=O)NC(=O)/C(C)=C\C=C\[C@H](C)[C@H](O)[C@@H](C)[C@@H](O)[C@@H](C)[C@H](OC(C)=O)[C@@H]1C
inactive: [2] | [3] | [6] | [9] | [4] | [10]

COc1ccc2cc(S(=O)(=O)N[C@H](CC(=O)N[C@H](Cc3ccc(CN4[C@H](C)CCC[C@@H]4C)cc3)C(=O)N(C)C(C)C)c3ccc4c(c3)OCO4)ccc2c1
active: [4] 22 µM
inactive: [1] | [3] | [5]

CC[C@@H]1C[C@H](N(Cc2cc(C(F)(F)F)cc(C(F)(F)F)c2)C(C)=O)c2cc(C(F)(F)F)ccc2N1C(=O)OC(C)C
active: [9] 1.1 µM | [5] 0.118 µM
inactive: [2] | [3] | [6] | [4] | [10] | [7]

CCCC(=O)OCCC(C)C
inactive: [3] | [6] | [9] | [4] | [7]

NC(=O)c1nc(-c2cccc(-c3cc(F)ccc3OCC(F)(F)C(F)(F)F)c2)n[nH]1
inactive: [2]
active: [4] 32.4 µM | [5] 8.71 µM

CC/C(=C(/CC)c1ccc(O)cc1)c1ccc(O)cc1
active: [3] 32.8 µM | [4] 20 µM
inactive: [6] | [7] | [8]

CC1(C)NC(=O)N(c2ccc([N+](=O)[O-])c(C(F)(F)F)c2)C1=O
inactive: [1] | [3] | [4] | [7]

CCN(Cc1cccc(S(=O)(=O)O)c1)c1ccc(C(=C2C=CC(=[N+](CC)Cc3cccc(S(=O)(=O)O)c3)C=C2)c2ccccc2S(=O)(=O)[O-])cc1
inactive: [2] | [3] | [4] | [10] | [5] | [8]

Cc1oc2c(NC(=O)c3c(Cl)cccc3Cl)cccc2c1C(C)(C)O
inactive: [2] | [3] | [6] | [9] | [7]
active: [4] 21.4 µM | [5] 0.204 µM

C[C@]12CC[C@@H]3c4ccc(O)cc4CC[C@H]3[C@@H]1CC[C@H]2O
active: [4] 9.12 µM | [5] 4.02 µM [middle of 4 runs]
inactive: [2] | [3] | [6] | [9] | [10] | [7] | [8]

O=C=NCCCCCCN=C=O
inactive: [2] | [3] | [4] | [5] | [8]

CC[C@H](NC(=O)c1cc(F)ccc1NS(=O)(=O)c1cccc2cccnc12)c1ccccc1
active: [10] 13.1 µM | [5] 0.0124 µM
inactive: [2] | [3] | [6] | [4]
